The text below walks through data of PubChem BioAssay (NCATS).

SMILES strings stand for the structures. Results filed as inconclusive are left out. Unmarked numbers belong to inactive results. Calls of active or inactive are those of the source. The call rests on the fitted dose curve; in most records, active means well fitted cell-killing curve with a large enough effect; inconclusive means small, poorly fitted or top-dose-only effect, or effect the other way; inactive means no such curve, though single readings can be large or run the other way.
Potency means the concentration at half of the fitted maximal effect.

The nature of the assay: Quantitative High-Throughput drug screen in 47 multiple myeloma cell lines against the NCATS MIPE library collection: ARD_JJKsccE7 cell viability assay (AID 1918929;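 on viability: 100% = DMSO-only wells and 0% = media-only wells without cells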). Conditions: ARD myeloma cell line viability, CellTiter-Glo, 48 h; series mostly up to 45.8 µM; viability: at the top concentration. An outline of the steps: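 Viability readout: CellTiter-Glo luminescence following 5 min room-temperature incubation with reagent. Prior exposure: 48 h, 37C, humidified 5% CO2, 500 cells per well.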
A general note: In ATP-based viability assays light output follows the ATP content of the culture.
For the compound `COc1ccc2c(Oc3ccc(NC(=O)c4c(C)n(CC(C)(C)O)n(-c5ccccc5)c4=O)cc3F)ccnc2c1`, the Potency is 20.9 µM (active). For the compound `COC1CCC(N(C(=O)C2CCC(C)CC2)c2cc(C3=CCCCC3)sc2C(=O)O)CC1` (configuration not stated), the “viability” value was 121%.

With `Nc1nc(F)nc2c1ncn2[C@@H]1O[C@H](COP(=O)(O)O)[C@@H](O)[C@H]1O`, the Potency is 0.0019 µM (active).

For `Cc1cc(OCCCc2c(C(=O)O)n(Cc3cccnc3)c3c(-c4c(COc5ccc(N6CCN([S+](C)(=O)[O-])CC6)cc5)nn(C)c4C)cccc23)cc(C)c1Cl`, the “viability” value is 127%.

Consider `Cc1ccc([C@@H]2O[C@H](CO)[C@@H](O)[C@H](O)[C@@H]2O)cc1Cc1ccc(-c2ccc(F)cc2)s1`, for which the Potency was 20.9 µM (active).

As for `COc1cc(N2CCC(N3CCN(C)CC3)CC2)ccc1Nc1ncnc(Nc2ccccc2S(=O)(=O)C(C)C)n1`, the “viability” value is 154%. Same read-out and setting: the value for `CC[C@]1(O)C[C@@H]2CN(CCc3c([nH]c4ccccc34)[C@@](C(=O)OC)(c3cc4c(cc3OC)N(C=O)[C@@H]3C45CCN4CC=C[C@](CC)([C@H]45)[C@@H](OC(C)=O)[C@]3(O)C(=O)OC)C2)C1` (some centres not stated) was 102%. Take `O=C(O)[C@H]1O[C@H](Oc2cc3oc(-c4ccccc4)cc(=O)c3c(O)c2O)[C@H](O)[C@@H](O)[C@H]1O`: the “viability” value was 174%. For `COc1ccc(C2Sc3ccccc3N(CCN(C)C)C(=O)C2OC(C)=O)cc1` (configuration not stated), the “viability” value was 127%. As to `CC1CCC(C(=O)N(c2cc(C#CC(C)(C)C)sc2C(=O)O)C2CCC(O)CC2)CC1` (configuration not stated), the “viability” value is 103%.

Take `O=C1NC(=O)C(=Cc2ccc3c(c2)OC(F)(F)O3)S1`: the Potency was 16.6 µM (active).

Consider `Clc1cc(Cl)cc(CNc2ncncc2-c2ccc3c(c2)OCO3)c1`, for which the Potency was 16.6 µM (active). Take `COC(=O)N[C@H](C(=O)N1CCC[C@@H]1c1ncc(-c2ccc(-c3ccc(-c4cnc([C@@H]5CCCN5C(=O)[C@@H](NC(=O)OC)C(C)C)[nH]4)cc3)cc2)[nH]1)C(C)C`: the Potency was 23.5 µM (active). Turning to `C[C@H](NC(=O)c1sccc1OCc1ccc(Cl)cc1)c1ccccc1`, the “viability” value was 102%. On to `NC1=N[C@@]2(c3cc(NC(=O)c4ccc(F)cn4)ccc3F)COC[C@@H]2CS1`, for which the Potency was 1.87 µM (active). Same read-out and setting: the value for `O=C(Nc1cccc(Br)c1)c1cccc(S(=O)(=O)N2CCCCCC2)c1` was 16.6 µM (active). In the case of `COCCCCC(=NOCCN)c1ccc(C(F)(F)F)cc1`, the “viability” value was 105%.

Broadly, the viability is a read-out of living cells in per cent, often relative to untreated cells.
